According to the supplement of paper PMC12632987:

Biological target: GABARAPL2, P60520
Experiment: median log2 fold change of GCK-ALFA target abundance (FLAG IP / Myc IP barcode read proportion) (log2 ratio); each designed protein is fused to an ALFA-tag nanobody in HEK293 cells to bring the named protein to FLAG-tagged glucokinase (GCK); Myc marks an untargeted standard; higher = target protein stabilised (more abundant)
Conditions: target protein: 3xFLAG-MCP-GCK-ALFA reporter; HEK293 landing pad (RPLP)
Procedure, shortened: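 Sequencing of reverse-transcribed, amplified circular RNA barcodes from anti-FLAG and anti-Myc immunoprecipitates provided the readout for an ALFA-nanobody-fused binder library recombined into HEK293 landing-pad cells. Those cells were induced with 2 μg mL^−1 doxycycline, transfected with a plasmid expressing a FLAG-tagged target and a Myc-tagged standard, and lysed after 48 h. Target abundance is the per-binder median log2 ratio of FLAG to Myc barcode read proportions. Only barcodes at a proportion of ≥10^−7 in both replicates and binders with ≥3 barcodes per replicate were kept, with a 10^−6 pseudocount added before the two replicates were pooled.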

Sequence of GABARAPL2, P60520 (P60520 whole entry, the tested form may be a part): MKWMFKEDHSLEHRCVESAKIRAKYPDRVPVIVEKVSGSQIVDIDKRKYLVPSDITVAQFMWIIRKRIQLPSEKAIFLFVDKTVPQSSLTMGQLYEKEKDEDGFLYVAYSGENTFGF

B1: GBRAPL2_0_7253 (protein)
chain: KEELLEKLLSLSIEEAIKEVKKLAEEVIKYIKEKPEEGLKKAEELAEIFAELIEARKDEKLIKAVEEAIEKIVEEAKKIDPNEAAYIASIIGSALYEVES
median log2 fold change: 0.152

B2: GBRAPL2_0_7251 (protein)
chain: MEELLEELLSLSLEEAKKKIKELAEKVIKLIKEDPEKGLEEAEKLAKVFAEYLIETKNEELEKVIDEAIDKIVKEVAKIDPNKAAYIDAIIGSAIMEVES
median log2 fold change: -0.108

B3: GBRAPL2_0_7252 (protein)
chain: MEELLKELLSLSLEEAKAAIEKLAEEVIKLIEKDPEKGLKAAEELAEVFAEYLIERKNEELEEAIVKAIDKLVKEVAKVDPNKAAYIDSIIGSAIMEVEG
median log2 fold change: 0.0463

B4: GBRAPL2_0_7250 (protein)
chain: MEELLKELLSLSLEEAKKKIKELTEEVIKLIEKDPKKGLEKAIELAEIFAEYLIERKNEELEEVIDEAIDKLVKKVAEVDPNEAAYIDAIIGSAIMEVEG
median log2 fold change: -0.0651

B5: GBRAPL2_0_7256 (protein)
chain: LEEVLEEMKKLSIEEAAKLAKEYAEKLLADPSVTPEEFLEAIEKLLEVLAEKVKEEKTEEALEIFEEAVDYFTALAAKIDPNLAADVATYGGSLLYEIEE
median log2 fold change: 0.0867

B6: GBRAPL2_0_7245 (protein)
chain: MEELLEKLLSLSLEEAKKKIKELAEKAIKLIKEDPEKGIKEAEKLAEVFAEVLEKRKDEELLKVIEEAIDKIVKEVAKVDPNAAAYIDAIFGSAIMEVEG
median log2 fold change: 0.154

B7: GBRAPL2_0_7242 (protein)
chain: MEELLEELLSLSLEEAKARIRELAEEAIKLLKEDPEEGKKYAEELVEVFAEVLEKTKNEELREVIEEEVDRIVKEAAEIDPNFAAYLASIMGSAIYEVES
median log2 fold change: 0.159

B8: GBRAPL2_0_7254 (protein)
chain: MEKLLKELLSLSVEEAQKAIKEEAEKVVKYLKEDPEKGLEKAEELAEVFAELLKERKDEKLEETIEEAIDKIVKEAAKIDPNKAAYIAAIIGSALYEVES
median log2 fold change: 0.0528

B9: GBRAPL2_0_7246 (protein)
chain: MEELKKELLSLSLEEAKKKIKELAEKVIKLIKEDPEKGIEEAEKLTEVFAEVLVERKDEELKKVVEEAVEKIVEEVKKVDPKAAAYIDAIYGSALMEVEG
median log2 fold change: 0.169

B10: GBRAPL2_0_7241 (protein)
chain: MEELLKRLLSLSLEEAKAEIKRLAEEVIKLIKEDPEKGKKEAEELVEVFAEYLIKSKNEELLEVIEEEVDKIVKEVAKIDPNFAAYLDSIIGSAIAEVES
median log2 fold change: 0.00211

B11: GBRAPL2_0_7249 (protein)
chain: MEEELKELLSLSTEEAKKKIKEKAKEVIELIKKDPEEGLKAAEELAEIFAEYLEKTKNEELEEVIDEAIDEIVKEVAKVDPNEAAYIDAIIGSAIMEVEG
median log2 fold change: -0.0458

B12: GBRAPL2_0_7248 (protein)
chain: MEELLKELLSLSTEERKKKIKELAKEAVKLIKEDPEKGLEAAIELAEVFAKVIEETKNEEIAEVVDEAIDLIVKEAAEVDPNAAAEIASIVGSALLELEM
median log2 fold change: 0.0975

B13: GBRAPL2_0_7255 (protein)
chain: LEEVLKKMKESSIEEAVELAKEEADRLVADPSVTPEEFEEAAVALLEVLAEKAKEEKTEEALELLEEAVDYLTELAKKVDPDVAAFIDTYGGSLLYELEE
median log2 fold change: -0.088

B14: GBRAPL2_0_7243 (protein)
chain: MEELLKELLSLSLEEAKAAIKELAEEAIKLIREDPEKGIKYAEELMEVFAEVLEKRKDEELLKVIEEAVEKIVEEVAKVDPNEAAYIDAIFGSAVMEVEG
median log2 fold change: 0.0124

B15: GBRAPL2_0_7247 (protein)
chain: MEELLKELLELSVEEAKKKIKELAKKAVELIKKDPEKGLEEAEKLAEVFAEYLEETKNEELAEAVDEAARLLVEEAEKVDPNAAAYIASEVGSALLDLEM
median log2 fold change: -0.0333

B16: GBRAPL2_0_7244 (protein)
chain: MEELLKRLLSLSLEEAKKEIKELAEKVIKLIREKPEEGIKAAEELMEVFAEVLVERKDEELEEVVEEAVDAIVEEVAKVDPNAAAYIDAIFGSAIMEVEG
median log2 fold change: -0.291
